Reference: the supplement of paper PMC10338343
± gives the standard deviation. Whole data set: some 5,500 sequences, median “pre-steady-state target cleavage rate” near 0.1, cut for the highest 2% near 0.64. Shown is part of a subset that was picked to be rich in the highest values.

test system: MIWI (PIWIL1) piRISC loaded with piRNA #2 (30 nt); test: pre-steady-state target cleavage rate (min^-1); MIWI and MILI are mouse PIWI proteins and EfPiwi is from a freshwater sponge; tags in brackets are library labels; higher = faster piRNA-guided slicing of the target; conditions: guide: piRNA #2 5'p-UUAGGUAACCCAGUAGAUCCAGAGGAAUUC; auxiliary factor: 500 nM mouse GTSF1
Experimental: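 Cleave-'n-Seq: a library of target RNAs (target site embedded in constant flanks, ACAGCATTCCGCGTTAGTGATATCCG... 5' flank; DNA-blocked outside the site) at 0.1 nM was incubated with 1 nM active mouse MILI or MIWI piRISC (synthetic 5'-monophosphorylated piRNA guide) with or without 500 nM mouse GTSF1 at 33 °C for 1 min to 16 h. Uncleaved targets were sequenced and normalised to non-target controls, and the pooled three trials were fitted to a burst-and-steady-state model to give the pre-steady-state cleavage rate (min^-1; k3 is constrained to at most 1e-4). Sequence is the target site only; target names encode pairing extent (gX:gY) and contiguous / 1-mismatch / 2-mismatch / bulge geometry. Fits with R² ≤ 0 are excluded.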

Sequence | pre-steady-state target cleavage rate
CAAAUCCUCUGGAUCUACUGGGUUACGUAA | 0.555 ± 0.064
CUUAUCCUCUCGAUCUACUGGGUUACCUUA | 0.436 ± 0.032
CAAUACCUCUGGAUCUACUGGGUUACGUAA | 0.567 ± 0.059
CAAUACCUCUGGAUCUACUGGGUUACCUAA | 0.395 ± 0.06
CAAUUCCUCUGGCUCUACUGGGUUACCUAA | 0.66 ± 0.04
CUAUUCCUCUCGAUCUACUGGGUUACCUUA | 0.583 ± 0.056
CAAUUCCUUGGAUCUACUGGGUUACCUAA | 0.45 ± 0.061
CUUUUCCUCUGGAUCUACUGGUUACCUAA | 0.0817 ± 0.016
CUAUUCCUCUGCAUCUACUGGGUUACCUAA | 0.463 ± 0.04
GAAUUCCUCUGGAUCUACUCGCUUACCUAA | 0.00392 ± 0.0028
CUUUUCCUCUGGAUCUACGGGUUACCUAA | 0.0476 ± 0.0059
CUUAUCCUCUGGAUCUACUGGGUUACGUAA | 0.684 ± 0.049
CUAUUCCUCAGGAUCUACUGGGUUACGUAA | 0.499 ± 0.073
GAAUUCCUCACCAUCUACUGGGUUACCUAA | 0.455 ± 0.051
GAAUUCCUCUCGAUCUACUCGGUUACCUAA | 0.123 ± 0.018
GAAUUCCUCUGGAUCUACUGGCAUACCUAA | 0.00471 ± 0.003
CUUAAGGACUGGAUCUACUGGGUCUACCUAA | 0.0638 ± 0.033
GAAUUCCUCUGGUUCUACUGGGUUACCUUA | 0.427 ± 0.064
CAAUUCGUCUGGAUCUACUGCGUUACCUAA | 0.376 ± 0.044
CAAUUCCUCAGGAUCUACUGCGUUACCUAA | 0.674 ± 0.071
CUUAUCCUCUGGAUCUACAGGGUUUCCUAA | 0.119 ± 0.02
GAAUUCCUCUGGUUCUACUGGGUAACCUAA | 0.288 ± 0.063
CUUUUCCUCUGGAUCAACUGGGUUUCCUAA | 0.165 ± 0.034
GAAAUCCUCUGGAUCUACUGGGUUACGUAA | 0.532 ± 0.058
CUUAAGGAGACCUUCUACUGGGUUACGUAA | 0.00451 ± 0.0027

Sequence | pre-steady-state target cleavage rate
CUUAUCCUGACGAUCUACUGGGUUACCUAA | 0.0767 ± 0.014
GAAUUCCUCUGCUUCUACUGGGUUACCUAA | 0.48 ± 0.04
CAAUUCCUCUCGAUCAACUGGGUUACCUAA | 0.721 ± 0.053
CUUUUCCUCUGGAUCUACACCGUUACCUAA | 0.0786 ± 0.0085
CUUAUCCUCUCCAUCUACUGGGUUACCUAA | 0.422 ± 0.033
CUUAAGGUCUGGAUGUACUGGCUUACCUAA | 0.0442 ± 0.028
CAAUUCCAUCUGGAUCUACUGGGUUACCUAA | 0.568 ± 0.064
CUAUUCCUCUGGAUCUACUGGGUUACCAAA | 0.477 ± 0.061
CUAUUCCUCUGGAUCUACUGGGUUACGUUA | 0.401 ± 0.055
CUAUUCCUCUCGAUCUACUGGGUUACCUAA | 0.734 ± 0.063
CAUUUCCUCUGGAUCUACUGGGUUACCUAA | 0.541 ± 0.059
CAAUUCCUCUCGAUCUACUGGGUUACGUAA | 0.885 ± 0.061
CAAUUCCUCUGGUUCUACUGGGUUACCUUA | 0.475 ± 0.066
GAAUUCCUCUCGAUCUACUGGGUUACGUAA | 0.581 ± 0.067
CUUUUCCUCUGGUUCUACUGGGUUUCCUAA | 0.522 ± 0.19
CUUAACCUCUCGAUCUACUGGGUUACCUUA | 0.373 ± 0.034
CUUAUCCUCUGGAUCUACUGAGUUACCUAA | 0.779 ± 0.05
GAAUUCCUCUUGGAUCUACUGGGUUACCUAA | 0.402 ± 0.042
CUUAACCUGUGGAUCUACUGGGUAACCUAA | 0.0751 ± 0.013
CUUAUCCUGUGGAUCUACUGGGUUACCAAA | 0.166 ± 0.038
CUAUUACCUCUGGAUCUACUGGGUUACCUAA | 0.227 ± 0.041
CUAUUCCUCUGGAUCUACUGGGUAACCUAA | 0.231 ± 0.042
CAAUUCCUCUGGAUCUACUGAGGUUACCUAA | 0.00648 ± 0.0048
CAAUUCCUCUCCAUCUACUGGGUUACCUAA | 0.829 ± 0.057
CUAUUCCUCUGGAUCUACUGGGUUACGUAA | 0.63 ± 0.047

Sequence | pre-steady-state target cleavage rate
CAAUACGUCUGGAUCUACUGGGUUACCUAA | 0.494 ± 0.053
CUUAACCUCUGGAUCUUCUGGGUUUCCUAA | 0.042 ± 0.0092
CAAUUCCUCUAGAUCUACUGGGUUACCUAA | 0.807 ± 0.047
CUAUUCCUCUCGAUCAACUGGGUUACCUAA | 0.637 ± 0.047
CAAUUCCUCUGGAUCUGCUGGGUUACCUAA | 0.641 ± 0.08
CAAUUCCUCUGGAUCUACUGUGUUACCUAA | 0.751 ± 0.075
GAAUUCCUCUGGAUCUACUCGGUUACGUAA | 0.155 ± 0.021
CAAUUCCUGUGGAUCUACUGGGUUACGUAA | 0.428 ± 0.075
CAAUACCUCUGGAUCUACUGCGUUACCUAA | 0.488 ± 0.063
CAAAUCCUCUGGAUCUACUGGGUUACCUAA | 0.47 ± 0.069
CUUUUCCUCUGGAUAUACUGGGUUACCUAA | 0.628 ± 0.04
CUUUUCCUCUCGAUCUACUGCGUUACCUAA | 0.845 ± 0.072
CUAUUCCUCUCGAUCUACUGGGUUACCAAA | 0.711 ± 0.047
CUAUAUCCUCUGGAUCUACUGGGUUACCUAA | 0.352 ± 0.071
CUUUUCCUCUCGAUCUACUGGGUUACGUAA | 0.746 ± 0.034
GAAUUCCUCAGGAUCUACUGCGUUACCUAA | 0.518 ± 0.048
CAAUUCCUCUGGAACUACUGGGUAACCUAA | 0.235 ± 0.035
CUAUUCCUCUGGAACUACUGGGUUUCCUAA | 0.337 ± 0.12
CAUAACCUCUGGAUCUACUGGGUUACCUAA | 0.234 ± 0.033
CUAUUCCUCUGGAUCUACUGGGUUAACUAA | 0.349 ± 0.071
CUAAUCCUCUGGUUCUACUGGGUUACCUAA | 0.755 ± 0.048
CUAUUCCUCUUGGAUCUACUGGGUUACCUAA | 0.433 ± 0.046
CUUAACCUCUGGAUGUUCUGGGUUACCUAA | 0.244 ± 0.019
